Data from PubChem BioAssay (Tox21).
Results filed as inconclusive are left out. Active and inactive are the calls of the source. Calls follow the shape of the full dose curve.

Experiment: qHTS assay for small molecule agonists of the p53 signaling pathway - cell viability (AID 651633);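 also: p53RE-bla HCT reporter cells with a stable beta-lactamase p53 reporter; nearly all actives have a fitted effect of over 30% in size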
Details: p53RE-bla HCT-116 viability, ATP luminescence, 16 h; series mostly up to 83.3 µM
Excerpt: National Center for Advancing Translational Sciences [NCATS]
NIH Chemical Genomics Center [NCGC]
U.S. Environmental Protection Agency [EPA]
National Institutes of Environmental Health Sciences [NIEHS]
National Toxicology Program [NTP]
U.S. Food and Drug Administration [FDA]
p53, a tumor suppressor protein, is activated following cellular insult, including DNA damage and other cellular stresses. The activation of p53 regulates cell fate by inducing DNA repair, cell cycle arrest, apoptosis, or cellular senescence. The activation of p53, therefore, is a good indicator of DNA damage and other cellular stresses. […] The activation of the reporter gene under culture conditions can be detected by fluorescence intensity. This cell line was used to screen the Tox21 compound library in a 1536-well plate format and to identify agonists that activate the p53 signaling pathway.
Tox21 Assay Protocol Summary:
The p53RE-bla cells were dispensed at 4,000 cells/5 ul/well in 1536-well black wall/clear bottom plates using a Multidrop dispenser. After the assay plates were incubated at a 37 C/5% CO2 incubator for 5 hours, 23 nL of compounds dissolved in DMSO, positive controls or DMSO only was transferred to the assay plate by a pin tool. The plates were incubated at 37 C for 16 hours. After 1 uL of LiveBLAzerTM B/G FRET substrate was added using a Flying Reagent Dispenser, the plates were incubated at room temperature for 2 hours, and fluorescence intensity was measured by an Envision plate reader.
For cell viability readout that measures cytotoxicity, 4 ul/well of CellTiter-Glo reagent was added into the assay plates using a Flying Reagent Dispenser. After 30 min incubation at room temperature, the luminescence intensity in the plates was measured using a ViewLux plate reader.

Row | SMILES | outcome
1 | c1ccc(OP(Oc2ccccc2)Oc2ccccc2)cc1 | inactive
2 | C=CC(N)=O | inactive
3 | ClCCBr | inactive
4 | CCCN(CCC)N=O | inactive
5 | C1CC2OC2CC1C1CO1 (stereo not given) | inactive
6 | Nc1ccc(Oc2ccc(N)cc2)cc1 | inactive
7 | COC(=O)NC(=S)Nc1ccccc1NC(=S)NC(=O)OC | inactive
8 | O=NN1CCCC1 | inactive
9 | Nc1ccc(Br)cc1 | inactive
10 | CCC[CH2][Sn]([Cl])([Cl])[Cl] | inactive
11 | CCNc1nc(NC(C)(C)C)nc(SC)n1 | inactive
12 | Nc1ccccc1C(=O)O | inactive
13 | CC(C)(C)OOC(=O)c1ccccc1 | inactive
14 | Cc1ccccc1O | inactive
15 | CN=C=S | inactive
16 | CC1C=[C-]C=C1.[C-]#[O+].[C-]#[O+].[C-]#[O+].[Mn] | inactive
17 | COCCl | inactive
18 | CCCN(CCC)c1c([N+](=O)[O-])cc(C(F)(F)F)cc1[N+](=O)[O-] | inactive
19 | CCOP(=S)(OCC)SCCSCC | inactive
20 | COc1ccc2c3c1O[C@H]1[C@@H](O)C=C[C@H]4[C@@H](C2)N(C)CC[C@@]341 | inactive

Row | SMILES | outcome
21 | Clc1ccc(Cl)cc1 | inactive
22 | Cc1[nH]c(=O)n(C(C)(C)C)c(=O)c1Cl | inactive
23 | CCNc1nc(NC(C)C)nc(SC)n1 | inactive
24 | CCOP(=S)(OCC)Oc1cnc2ccccc2n1 | inactive
25 | C=CCO | inactive
26 | CC(Br)C(=O)O (stereo not given) | inactive
27 | C#CC(C)(C)NC(=O)c1cc(Cl)cc(Cl)c1 | inactive
28 | CON(C)C(=O)Nc1ccc(Cl)c(Cl)c1 | inactive
29 | CC(C)OC(=O)Nc1ccccc1 | inactive
30 | c1ccc(-c2ccccc2)cc1 | inactive
31 | Cc1cc(-c2cc(C)c(N)c(C)c2)cc(C)c1N | inactive
32 | O=NN1CCCCCCC1 | inactive
33 | O=C1CCCN1 | inactive
34 | O=c1ccc(=O)[nH][nH]1 | inactive
35 | Clc1ccccc1Cl | inactive
36 | CC(C)(Cl)Cl | inactive
37 | Cc1cc(Cl)ccc1O | inactive
38 | [O-][Cl+2]([O-])O | inactive
39 | COP(N)(=O)SC (stereo not given) | inactive
40 | CCCCCCCCCCCC#N | inactive
